# Laboratory results taken from ChEMBL document CHEMBL3988442, “University of Dundee, Small-Polar-MMV Screening Library” (2021).
# Out of some 48,000 compounds screened, about 13,000 (27%) showed an effect of 50% or more. Some of the results follow.
# Test system: Wolbachia pipientis
# Test: Anti-Wolbachia Cell-Based Screen
# Format: functional
# Design: scale not given: in the data most compounds retested in dose-response had high values
# Details: 5 µM
row,Structure (SMILES),Percent Effect [%]
1,O=C(NCc1ccccn1)c1nnn(-c2ccc(Br)cc2)n1,7.96
2,CC1CN(CC(=O)Nc2ccncc2)CCN1c1nccs1 (configuration not stated),150.9
3,CC[C@H]1CN(S(=O)(=O)c2ccccc2)CC[C@H]1CC(=O)O,3.953
4,O=C(NCCn1ccnc1)NCc1ccc(N2CCCCCC2)nc1,15.34
5,CCN(CC)c1nc(C)cc(C(=O)Nc2cccc(C(N)=O)c2)n1,132.2
6,CCN(C)C1COC2(CCN(C(=O)c3ccc(Cl)cc3)CC2)C1.O=C(O)C(F)(F)F (configuration not stated),-12.32
7,CCn1cc(NC(=O)NCc2ccc3c(c2)OCO3)cn1,135.2
8,COc1cccc(CC2CCCN2CCCO)c1 (configuration not stated),13.01
9,Cc1nccn1CCN(C)c1cc(C(C)C)nc2ccnn12,-21.61
10,Cc1nc(-c2ccsc2)sc1C(=O)N1CCn2c(C)nnc2C1,-8.635
11,COc1nn(C)c2c1CCCN(S(=O)(=O)c1cccs1)C2,2.697
12,COCc1cn(CC2CCN(Cc3c(C)[nH]c4ccccc34)CC2)nn1,121.8
13,Cc1c(C)c(C)c2[nH]c(-c3cn(C4CCNCC4)nn3)nc2c1C,5.399
14,O=C(Nc1ccc(S(=O)(=O)Nc2c(F)cccc2F)cc1)N1CCCC1,-7.034
15,N#Cc1ccccc1C(=O)N1C[C@@H](CN2CCOCC2)[C@@H](CO)C1,-6.039
16,Cc1cncc(C(=O)N2CCCCC2c2nc(C)cs2)c1 (configuration not stated),6.279
17,CS(=O)(=O)CCCNC1(c2cccc(Cl)c2)CCCC1,-3.433
18,CC(C)C(=O)NCC(=O)N(C)C1CCCN(C2Cc3ccccc3C2)C1 (configuration not stated),-0.79
19,O=C(c1cnc(O)cc1O)N1CCCC(CCc2ccccc2F)C1 (configuration not stated),119.6
20,CC(C)n1ccnc1C1CCCN(c2ccnc3ccccc23)C1 (configuration not stated),-21.91
21,COc1cccc(-c2cc(NCc3cscn3)n(C)n2)c1,-6.796

row,Structure (SMILES),Percent Effect [%]
1,Fc1ccc(OC2CCN(CCn3cncn3)CC2)cc1,1.97
2,Cc1ccn(-c2ccccc2NCc2cscn2)n1,-9.752
3,CC(C(=O)N1CCc2sccc2C1)N1CCC(S(N)(=O)=O)CC1 (configuration not stated),4.951
4,Cc1noc(C)c1CN(C)C(=O)c1ccc2c(c1O)OC(C)(C)C2,-18.28
5,CCOc1ccccc1C(CC(=O)N(C)c1ccccc1)NC(C)=O (configuration not stated),3.437
6,C1CC(CN2CCOCC3(CCN(C4CCOCC4)C3)C2)CCO1 (configuration not stated),-8.937
7,Cc1ccccc1CSc1nc(=O)n(CCO)c2c1CCC2,18.09
8,CN(C)S(=O)(=O)c1ccc(CNC(=O)C2CC(=O)N(C(C)(C)C)C2)cc1 (configuration not stated),129.4
9,CN1C(=O)CCN(C(=O)C2CC=CC2)c2ccccc21,2.91
10,COc1cc2cc(C(=O)N[C@@H](C)C(=O)O)n(C)c2c(OC)c1OC,6.023
11,Cc1oc(-c2ccccc2)nc1C(=O)NC1=NCCS1,-10.94
12,Cc1ccc(-c2cn3c(n2)CO[C@@H](CNCc2cccnc2)C3)cc1,0.839
13,CCc1[nH]c2c(CNC(=O)C3CCC(=O)NC3)cc(C)cc2c1C (configuration not stated),-3.367
14,Cc1csc(C(Cc2ccsc2)NC(=O)C2CCN(S(C)(=O)=O)CC2)n1 (configuration not stated),94.26
15,CCCc1nc(C)c(C(=O)NC2CCN(C3CC3)C2)s1 (configuration not stated),4.49
16,CC(=O)N1CCOC(c2c(C(=O)NCCN(C)C)sc3ccccc23)C1 (configuration not stated),169.5
17,Cn1cccc1C(=O)N1CCCC2(CCN(CCN3CCCC3)C2=O)C1.O=C(O)C(F)(F)F (configuration not stated),-2.422
18,O=C(C1CCOC1)N1CCC(OCc2ccccc2)CC1 (configuration not stated),104.9
19,CCOCCCNC(=O)CN(c1ccc(C)c(C)c1)S(C)(=O)=O,99.16
20,Cc1cncc(C(=O)N2CCc3ncc(Cn4cccn4)n3CC2)c1,88.89
21,c1cc(CCN2CCN(c3ccc4nncn4n3)CC2)ccn1,116

row,Structure (SMILES),Percent Effect [%]
1,CCOCC(=O)N1CCC(Oc2ccc(C(F)(F)F)cn2)CC1,5.97
2,Cc1cc(C)nc(CN2CCOC(c3ccc(Cl)cc3)C2)n1 (configuration not stated),-0.4936
3,CCc1nc2ccccc2c(=O)n1CC1(O)CCN(C(=O)COC)CC1.Cl,76.81
4,O=C(O)C(F)(F)F.O=C(O)C(F)(F)F.O=C(c1ccc[nH]1)N1CCc2c(COCc3ccncc3)cncc2C1,-6.376
5,COCCC(=O)N1CCC2(CCCN(Cc3cc(OC)ccc3F)C2)C1 (configuration not stated),-0.03102
6,Cc1noc(C2CCCN(C(=O)c3scnc3Cl)C2)n1 (configuration not stated),3.125
7,Cc1nnc(N2CCCC3(CN(c4ccccn4)CCO3)C2)o1.O=C(O)C(F)(F)F (configuration not stated),102.3
8,CC1CN(C)CCN1C(=O)c1cnn(-c2cccc(Cl)c2)c1 (configuration not stated),91.23
9,Cc1cnc(C(=O)N2CCC(C(=O)c3cc(F)ccc3F)CC2)cn1,134
10,NC(=O)c1ccc(OCC(=O)N2CCCC(n3cccn3)C2)cc1 (configuration not stated),-3.222
11,COCCNC(=O)[C@H]1C[C@@](CC(C)C)(C(=O)O)N(C)[C@H]1c1cccnc1,-5.7
12,CCOC1CCCN(C(=O)c2[nH]nc(C3CC3)c2Br)C1 (configuration not stated),12.02
13,O=C(c1cc(-c2ccc(O)cc2)n[nH]1)N1CCCC1c1cccnc1 (configuration not stated),-9.956
14,COCC(C)NC(=O)CCSc1ccc(F)cc1 (configuration not stated),4.419
15,COc1cc(F)ccc1-c1nc2c([nH]1)c(C1CC1)nn2C,1.853
16,CC(NCc1ccccc1Cl)c1ccc2[nH]c(=O)[nH]c2c1 (configuration not stated),97.6
17,CS(=O)(=O)N1CCC(NC(=O)COc2cccc(Cl)c2)CC1,141.5
18,COc1ccc2nnc(CCCC(=O)NCc3cccn3C)n2n1,11.78
19,CS(=O)(=O)NCc1cnc2n1CCN(Cc1ccsc1)CC2.O=C(O)C(F)(F)F,-2.337
20,COc1ccc(S(=O)(=O)NC(=O)C(C)OC)c(OC)c1 (configuration not stated),36.91
